Molecules are shown by their SMILES. In all, about 320,000 compounds went through this assay and about 2,100 (0.66%) were called active. Roughly 53% stayed inconclusive and do not appear here. The call rests on the fitted dose curve; in most records, active means well fitted inhibition curve with a large enough effect in the signal ratio, with a control signal flat (not every such curve was filed as active); inconclusive means small, poorly fitted or top-dose-only effect, or effect the other way, or a change in a side signal; inactive means flat fitted curve, though single readings scatter; the % refers to the signal ratio. The full list was thinned out, with actives kept by preference.
Potency means the concentration at half of the fitted maximal effect.

A short description of the assay: qHTS Assay for Lipid Storage Modulators in Drosophila S3 Cells.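 On cell number change: cells counted by Cell Tracker Red CMTPX staining in the red channel.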 On lipid storage change, negative = inhibition: on the % scale 0 is the no-effect control and ±100 the full control effect. Conditions: BODIPY lipid droplet fluorescence, 18-24 h, cells fed with added oleic acid; cell number change: measured here: cell count max response; series mostly up to 46.1 µM; lipid storage change, negative = inhibition: at the top concentration. Summed up:
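Drosophila S3 cells loaded with oleic acid (400 uM, as added) and compounds at several concentrations; lipid droplets imaged by 488-nm laser-scanning cytometry, 500–530 nm intensity and object ratio to cell channel. Percent activity normalized to 20 uM Triacsin C.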
On to `CN(CC(=O)Nc1ccccc1Cl)C(=O)Cn1nnc(-c2ccc(F)cc2)n1`, for which the call was inactive.
With `O=C(O)CCN=CC1=C(O)CC(c2ccccc2)CC1=O` (stereo not given), the Potency is 1.03 µM (active) and the cell number change was 15.8%.
Take `CCC1CCCCN1C(=O)CSc1nnc(CNC(=O)c2cc(OC)c(OC)c(OC)c2)o1` (stereo not given): the call was inactive.
In the case of `CN(C)C(=O)C(OC(=O)c1ccc2c(c1)CCCC2)c1ccccc1` (stereo not given), the Potency is 0.58 µM (active) and the cell number change is 15.3%.
Take `O=C(CSc1ncccn1)Nc1ccccc1`: the result was inactive and the cell number change is 17.6%.
In the case of `CC(C(=O)Nc1ccc2c(c1)OCCO2)N(C)Cc1c(F)cccc1Cl` (stereo not given), the “lipid storage change, negative = inhibition” value is 4.33% (inactive).
In the case of `Cc1cc[n+](Cc2ccc([N+](=O)[O-])cc2)cc1`, the result was inactive and the cell number change is -4.93%.
Take `Cc1ccc(C(CNC(=O)Nc2ccccc2)N2CCN(C)CC2)cc1` (stereo not given): the Potency was 7.31 µM (active) and the cell number change worked out at 20.2%.
The corresponding values for `COc1ccccc1CNC(=O)COC(=O)c1ccc(C)s1` are 8.2 µM (active) and 8.78%.
For `CCN(CC(=O)Nc1ccc(OC)cc1)C(=O)CCc1nc2ccccc2c(=O)[nH]1`, the “lipid storage change, negative = inhibition” value was 1.47% (inactive) and the cell number change came to -4.18%.
With `O=C1NCCN(Cc2ccc(Cl)c(F)c2)C1CC(=O)N1CCCCO1` (stereo not given), the compound was classed as inactive and the cell number change is 5.73%.
Turning to `O=C(C1=C(O)C(=O)N(CCCn2ccnc2)C1c1ccccc1)c1ccco1` (stereo not given), the “lipid storage change, negative = inhibition” value is -22.1% (inactive) and the cell number change stood at -0.647%.
As for `CCc1ccc(OCCCCCn2ccnc2)cc1`, the Potency is 4.61 µM (active) and the cell number change came out at -11.6%.
Turning to `CCOc1ncccc1C(=O)OCC(=O)Nc1cc(S(=O)(=O)N(CC)CC)ccc1C`, the “lipid storage change, negative = inhibition” value was -12% (inactive) and the cell number change was -5.2%.
In the same order, the values of `COc1ccccc1CNc1ncc(-c2ccc(F)cc2)n1C` are -18.1% (inactive) and -1.58%.
`CC(C)/C(=N/Nc1ccccc1[N+](=O)[O-])c1ccccc1`: the Potency is 9.2 µM (active) and the cell number change is -12.6%.
Take `Cc1ccn2cc(-c3cccc(S(=O)(=O)N4CC(C)OC(C)C4)c3)nc2c1` (stereo not given): the “lipid storage change, negative = inhibition” value is -2.61% (inactive) and the cell number change is 5.5%.
For the compound `Cc1ccccc1-n1ncc2c1CC(C)(C)CC2NC(=O)CCC(F)(F)F` (stereo not given), the “lipid storage change, negative = inhibition” value is 3.89% (inactive) and the cell number change amounted to 7.77%.
The corresponding values for `COc1ccc(S(=O)(=O)Nc2ccccc2N2CCOCC2)cc1[N+](=O)[O-]` are -24.1% (inactive) and 0.857%.
The corresponding values for `Cc1nnc(N/N=C/c2ccco2)n1N` are -2.72% (inactive) and -14%.
In the case of `CC(=O)c1cccc(NC(=O)Nc2ccc(C(=O)N3CCCC3)cc2)c1`, the call was inactive and the cell number change is 14.3%.
Turning to `CCOc1ccc(Cn2nnc(C(=O)NCCc3ccccc3)c2N)cc1`, the “lipid storage change, negative = inhibition” value was -7.29% (inactive) and the cell number change was -4.24%.
In the case of `COc1ccccc1-c1nn(-c2ccccc2)cc1C(=O)N1CCN(C(=O)c2ccco2)CC1`, the “lipid storage change, negative = inhibition” value is 4.65% (inactive) and the cell number change is 3.39%.
The corresponding values for `CS(=O)(=O)c1ccc2nc(NC(=O)c3cccc(Cl)c3)sc2c1` are 18.2% (inactive) and 5.93%.
Consider `Cc1ccc(S(=O)(=O)N2CCN(C(=O)CSc3ccc(Cl)cc3)CC2)cc1`, for which the “lipid storage change, negative = inhibition” value was -23.2% (inactive) and the cell number change was -6.45%.
As to `CCOC(=O)C(CCCOc1cccc(OC)c1)C(=O)OCC`, the “lipid storage change, negative = inhibition” value was 0.495% (inactive) and the cell number change was -10.4%.
The corresponding values for `COc1nn(CC(=O)N2N=C(C)CC2(O)C(F)F)cc1[N+](=O)[O-]` (stereo not given) are -2.88% (inactive) and 5.87%.
The corresponding values for `CCOc1ccc(N(CC(=O)NCCSCc2ccccc2)S(C)(=O)=O)cc1` are -19.5% (inactive) and 10.5%.
The corresponding values for `Cc1cc(N2CCCCC2)nc2c(C)cccc12` are 9.06% (inactive) and 3.12%.
For the compound `Cc1ccc(S(=O)(=O)N2CCOC2CNC(=O)C(=O)NCCCN2CCOCC2)cc1` (stereo not given), the cell number change turned out to be -5.14% and the outcome is “inactive [at 0.369 µM]”.
In the same order, the values of `O=C(Nc1ccccc1C(=O)OC1CCOC1=O)c1ccco1` (stereo not given) are 2.86% and “inactive”.
For `N#C/C(=C\c1c(N2CCCCCC2)nc2ccccn2c1=O)C(=O)NC1CCS(=O)(=O)C1` (stereo not given), the “lipid storage change, negative = inhibition” value was 20.6% (inactive).
In the case of `O=C(O)CSc1nnc(-c2ccc(Cl)cc2Cl)n1Cc1ccccc1`, the Potency is 5.8 µM (active) and the cell number change is -15.2%.
`O=C1CCCN1CCCNC(=S)Nc1ccccc1`: the “lipid storage change, negative = inhibition” value is 15.3% (inactive) and the cell number change worked out at -7.97%.
As to `O=C1C=C(NCCN2CCOCC2)C(=O)c2cnccc21`, the Potency is 11.6 µM (active) and the cell number change was determined as -9.98%.
In the case of `COc1ccc(OC)c(/C=C/C(=O)N2CCCc3ccccc32)c1`, the compound was called inactive.
Consider `O=C(Cn1cnc2c(cnn2-c2ccccc2)c1=O)Nc1cc(S(=O)(=O)N2CCOCC2)ccc1Cl`, for which the Potency is 25.9 µM (active) and the cell number change is -7.78%.
As for `COc1cccc(C2=NOC(C(=O)N3CCN(Cc4ccccc4)CC3)C2)c1OC` (stereo not given), the compound was classed as inactive and the cell number change came out at -0.697%.
In the case of `CCOC(=O)c1ccc(NC(=O)CSc2nnc(-c3ccncc3)n2C)cc1`, the “lipid storage change, negative = inhibition” value was 21.9% (inactive) and the cell number change was found to be 3.98%.
The corresponding values for `CCOC(=O)[C@H]1[C@H]2COc3ccc(OC)cc3[C@@H]2N2C(=O)c3cc(F)c(F)cc3NC(=O)[C@@]12C` are 11.9% (inactive) and 10.2%.
The corresponding values for `CCOC(=O)C1=C(C)OC(N)=C(C#N)C1c1cccc(C)c1` (stereo not given) are 17.7% (inactive) and 26.4%.
With `CCOC(=O)CNC(=O)CSc1nc(Cc2cccs2)nc2ccccc12`, the “lipid storage change, negative = inhibition” value is -32.5% (inactive) and the cell number change is -11.5%.
For `CCOC(=O)N1CCN(CC(=O)N2c3ccccc3Sc3ccccc32)CC1`, the “lipid storage change, negative = inhibition” value was -11.6% (inactive) and the cell number change worked out at -12.6%.
On to `CC(=O)Nc1ccc(C(=O)NC(CC(=O)O)c2ccc(Cl)cc2)cc1` (stereo not given), for which the Potency was 20.6 µM (active) and the cell number change was -19.4%.
As for `CCOC(=O)c1cc(-c2ccccc2)nn1Cc1cc(C)no1`, the “lipid storage change, negative = inhibition” value was -32.4% (inactive) and the cell number change was -24%.
Turning to `CC(C)CCNC(=O)CN(Cc1ccc2c(c1)OCO2)C(=O)CCC(=O)Nc1ccccn1`, the “lipid storage change, negative = inhibition” value is 11.2% (inactive) and the cell number change is 2.93%.
Consider `c1ccc(N2CCN(CCc3nnc4n3CCCCC4)CC2)cc1`, for which the “lipid storage change, negative = inhibition” value is -2.85% (inactive) and the cell number change is 1.29%.
The corresponding values for `CN(C)C(=O)Nc1cnc2ccccc2c1` are 8.36% (inactive) and 12.4%.
The corresponding values for `Cc1ccc(S(=O)(=O)N2CCN(C3CCN(Cc4ccccc4)CC3)CC2)cc1` are 6.16% (inactive) and -12.2%.
As to `Cc1cc(Cl)c2oc(C(=O)N(C)CCCCN3CCOCC3)c(C)c2c1`, the Potency is 1.3 µM (active) and the cell number change was -10.7%.

The record behind these values is PubChem BioAssay AID2685 (National Center for Advancing Translational Sciences (NCATS), 2010).
